Source: PubChem BioAssay AID1159580 (chemical genetic matrix, 2015)
The campaign covered roughly 5,500 compounds. About 2,000 (36%) were called active. Inconclusive results (about 18%) are left out. Cut-off read from the data, not from the text of the source: active = normalized growth mostly below about 0.91 (no sharp cut-off); inconclusive = no clear call, values can overlap the other calls; inactive = mostly above about 0.92. Some of the results follow.

Assay: chemical genetic growth profiling, strain panel (AID 1159580);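 note: tested at 20 µM; growth read once vehicle control cultures reached saturation at 30 °C; 1 = growth at the plate median or of vehicle wells; lower values mean less growth of the strain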
Details: S. cerevisiae deletion strains, growth OD

Measured: normalized growth

N[C@@H](Cc1c[nH]c2ccccc12)C(=O)O
inactive: locus YAL040C, strain CLN3, hits give low values 1.02 | locus YCL061C, strain MRC1 (second series), hits give low values 1 | locus YDR150W, strain NUM1, hits give low values 1.01 | locus YDR363W, strain ESC2, hits give low values 1.01 | locus YER002W, strain NOP16, hits give low values 1.01 | locus YGR078C, strain PAC10, hits give low values 1 | locus YGR229C, strain SMI1, hits give low values 1.03 | locus YMR307W, strain GAS1, hits give low values 0.991 | locus YNL128W, strain TEP1, hits give low values 1 | locus YNL175C, strain NOP13, hits give low values 0.997 | locus YNL197C, strain WHI3, hits give low values 0.996 | locus YNL224C, strain SQS1, hits give low values 1.01 | locus YOR083W, strain WHI5 (second series), hits give low values 0.996 | locus YPL241C, strain CIN2, hits give low values 1.01

O=C(NCC(c1ccccc1)c1c[nH]c2ccccc12)c1ccc(C(F)(F)F)cc1 (stereo not given)
active: locus YHR030C, strain SLT2, hits give low values 0.807 | locus YLR113W, strain HOG1, hits give low values 0.859
inactive: locus YAR019C, strain CDC15, hits give low values 0.974 | locus YBL105C, strain PKC1, hits give low values 0.98 | locus YBR135W, strain CKS1, hits give low values 0.998 | locus YBR136W, strain MEC1, hits give low values 0.986 | locus YBR160W, strain CDC28, hits give low values 0.981 | locus YDL017W, strain CDC7, hits give low values 0.985 | locus YDL028C, strain MPS1, hits give low values 0.993 | locus YDL101C, strain DUN1, hits give low values 0.985 | locus YDL108W, strain KIN28, hits give low values 0.992 | locus YDL132W, strain cdc53, hits give low values 0.992 | locus YDL214C, strain PRR2, hits give low values 1.15 | locus YDR052C, strain DBF4, hits give low values 0.993 | locus YDR054C, strain cdc34, hits give low values 0.984 | locus YDR226W, strain ADK1, hits give low values 0.971 | locus YDR477W, strain SNF1, hits give low values 0.98 | locus YER123W, strain YCK3, hits give low values 0.971 | locus YER133W, strain GLC7, hits give low values 0.979 | locus YFL009W, strain cdc4, hits give low values 1.04 | locus YFL029C, strain CAK1, hits give low values 0.989 | locus YFR003C, strain YPI1, hits give low values 1.01 | locus YFR019W, strain FAB1, hits give low values 0.984 | locus YFR028C, strain CDC14, hits give low values 0.979 | locus YGR040W, strain KSS1, hits give low values 1 | locus YGR052W, strain FMP48, hits give low values 1.02 | locus YGR092W, strain DBF2, hits give low values 0.993 | locus YHR079C, strain IRE1, hits give low values 0.981 | locus YHR082C, strain KSP1, hits give low values 1.04 | locus YHR205W, strain SCH9, hits give low values 1.01 | locus YIL147C, strain SLN1, hits give low values 0.985 | locus YJL095W, strain BCK1, hits give low values 0.996 | locus YJL128C, strain PBS2, hits give low values 0.932 | locus YJL157C, strain FAR1, hits give low values 0.989 | locus YJR016C, strain ILV3, hits give low values 0.99 | locus YJR066W, strain TOR1 (second series), hits give low values 0.97 | locus YJR066W, strain TOR1, hits give low values 0.998 | locus YKL048C, strain ELM1, hits give low values 1 | locus YKL067W, strain YNK1, hits give low values 0.948 | locus YKL101W, strain HSL1, hits give low values 0.969 | locus YKL193C, strain SDS22, hits give low values 0.994 | locus YKL203C, strain TOR2, hits give low values 1.08 | locus YLR133W, strain CKI1, hits give low values 0.992 | locus YLR403W, strain SFP1, hits give low values 0.985 | locus YML070W, strain DAK1, hits give low values 0.979 | locus YMR001C, strain CDC5, hits give low values 0.991 | locus YMR205C, strain PFK2 (second series), hits give low values 0.981 | locus YMR277W, strain FCP1, hits give low values 0.965 | locus YNL006W, strain LST8, hits give low values 1.01 | locus YNL020C, strain ARK1, hits give low values 0.982 | locus YNL161W, strain CBK1, hits give low values 0.995 | locus YNL183C, strain NPR1, hits give low values 1.02 | locus YNL207W, strain RIO2, hits give low values 0.979 | locus YNL222W, strain SSU72, hits give low values 0.986 | locus YNL307C, strain MCK1 (second series), hits give low values 0.954 | locus YOL078W, strain AVO1, hits give low values 0.99 | locus YOL136C, strain PFK27, hits give low values 0.963 | locus YOR061W, strain CKA2, hits give low values 0.995 | locus YOR119C, strain RIO1, hits give low values 1.02 | locus YOR231W, strain MKK1, hits give low values 1.02 | locus YOR329C, strain SCD5, hits give low values 0.995 | locus YPL031C, strain PHO85, hits give low values 0.993 | locus YPL153C, strain RAD53, hits give low values 0.967 | locus YPL204W, strain HRR25, hits give low values 0.96 | locus YPL209C, strain IPL1, hits give low values 0.994 | locus YPL256C, strain CLN2, hits give low values 0.909 | locus YPR025C, strain CCL1, hits give low values 0.997 | locus YPR106W, strain ISR1, hits give low values 0.976 | locus YPR111W, strain DBF20, hits give low values 0.956 | strain NNK1, hits give low values 0.988 | strain TSCII, hits give low values 0.978
